# Data taken from PubChem BioAssay AID1159580 (chemical genetic matrix, 2015).
# Hit rate of the full screen: of about 5,500 compounds, about 2,000 (36%) were called active. Roughly 18% stayed inconclusive and do not appear here. The list shows a part of the results. A number with no mark means an inactive call. No stated cut-off is given here; in the data, active means normalized growth mostly below about 0.91 (no sharp cut-off); inconclusive means no clear call, values can overlap the other calls; inactive means mostly above about 0.92.
# Assay: chemical genetic growth profiling, strain panel (AID 1159580);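 further: tested at 20 µM; growth read once vehicle control cultures reached saturation at 30 °C; 1 = growth at the plate median or of vehicle wells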
# Conditions: growth OD
# [1] = S. cerevisiae deletion strains, locus YDL101C, strain DUN1, stronger effect = lower value
# [2] = S. cerevisiae deletion strains, locus YHR030C, strain SLT2, stronger effect = lower value
compound,measurement,setting,value
Cc1ccc(-c2csc(-c3ccncc3)n2)cc1,normalized growth,"S. cerevisiae deletion strains, locus YAR019C, strain CDC15, stronger effect = lower value",0.888 (active)
same,normalized growth,"S. cerevisiae deletion strains, locus YBL105C, strain PKC1, stronger effect = lower value",0.928
same,normalized growth,"S. cerevisiae deletion strains, locus YBR135W, strain CKS1, stronger effect = lower value",0.903
same,normalized growth,"S. cerevisiae deletion strains, locus YBR136W, strain MEC1, stronger effect = lower value",0.912
same,normalized growth,"S. cerevisiae deletion strains, locus YBR160W, strain CDC28, stronger effect = lower value",0.909
same,normalized growth,"S. cerevisiae deletion strains, locus YDL017W, strain CDC7, stronger effect = lower value",0.922
same,normalized growth,"S. cerevisiae deletion strains, locus YDL028C, strain MPS1, stronger effect = lower value",0.898
same,normalized growth,[1],0.912 (active)
same,normalized growth,"S. cerevisiae deletion strains, locus YDL108W, strain KIN28, stronger effect = lower value",0.914
same,normalized growth,"S. cerevisiae deletion strains, locus YDL132W, strain cdc53, stronger effect = lower value",0.891 (active)
same,normalized growth,"S. cerevisiae deletion strains, locus YDL214C, strain PRR2, stronger effect = lower value",0.781
same,normalized growth,"S. cerevisiae deletion strains, locus YDR052C, strain DBF4, stronger effect = lower value",0.938
same,normalized growth,"S. cerevisiae deletion strains, locus YDR054C, strain cdc34, stronger effect = lower value",0.879
same,normalized growth,"S. cerevisiae deletion strains, locus YDR226W, strain ADK1, stronger effect = lower value",0.905
same,normalized growth,"S. cerevisiae deletion strains, locus YDR477W, strain SNF1, stronger effect = lower value",0.68 (active)
same,normalized growth,"S. cerevisiae deletion strains, locus YER123W, strain YCK3, stronger effect = lower value",0.615 (active)
same,normalized growth,"S. cerevisiae deletion strains, locus YER133W, strain GLC7, stronger effect = lower value",0.661 (active)
same,normalized growth,"S. cerevisiae deletion strains, locus YFL009W, strain cdc4, stronger effect = lower value",0.89
same,normalized growth,"S. cerevisiae deletion strains, locus YFL029C, strain CAK1, stronger effect = lower value",0.89
same,normalized growth,"S. cerevisiae deletion strains, locus YFR003C, strain YPI1, stronger effect = lower value",0.921
same,normalized growth,"S. cerevisiae deletion strains, locus YFR019W, strain FAB1, stronger effect = lower value",0.859
same,normalized growth,"S. cerevisiae deletion strains, locus YFR028C, strain CDC14, stronger effect = lower value",0.89 (active)
same,normalized growth,"S. cerevisiae deletion strains, locus YGR040W, strain KSS1, stronger effect = lower value",0.718
same,normalized growth,"S. cerevisiae deletion strains, locus YGR052W, strain FMP48, stronger effect = lower value",0.717
same,normalized growth,"S. cerevisiae deletion strains, locus YGR092W, strain DBF2, stronger effect = lower value",0.441 (active)
same,normalized growth,[2],0.423 (active)
same,normalized growth,"S. cerevisiae deletion strains, locus YHR079C, strain IRE1, stronger effect = lower value",0.674
same,normalized growth,"S. cerevisiae deletion strains, locus YHR082C, strain KSP1, stronger effect = lower value",0.747
same,normalized growth,"S. cerevisiae deletion strains, locus YHR205W, strain SCH9, stronger effect = lower value",0.72
same,normalized growth,"S. cerevisiae deletion strains, locus YIL147C, strain SLN1, stronger effect = lower value",0.915
same,normalized growth,"S. cerevisiae deletion strains, locus YJL095W, strain BCK1, stronger effect = lower value",0.374 (active)
same,normalized growth,"S. cerevisiae deletion strains, locus YJL128C, strain PBS2, stronger effect = lower value",0.919
same,normalized growth,"S. cerevisiae deletion strains, locus YJL157C, strain FAR1, stronger effect = lower value",0.764
same,normalized growth,"S. cerevisiae deletion strains, locus YJR016C, strain ILV3, stronger effect = lower value",0.922
same,normalized growth,"S. cerevisiae deletion strains, locus YJR066W, strain TOR1 (second series), stronger effect = lower value",0.753
same,normalized growth,"S. cerevisiae deletion strains, locus YJR066W, strain TOR1, stronger effect = lower value",0.53
same,normalized growth,"S. cerevisiae deletion strains, locus YKL048C, strain ELM1, stronger effect = lower value",0.928
same,normalized growth,"S. cerevisiae deletion strains, locus YKL067W, strain YNK1, stronger effect = lower value",0.758
same,normalized growth,"S. cerevisiae deletion strains, locus YKL101W, strain HSL1, stronger effect = lower value",0.872
same,normalized growth,"S. cerevisiae deletion strains, locus YKL193C, strain SDS22, stronger effect = lower value",0.879 (active)
same,normalized growth,"S. cerevisiae deletion strains, locus YKL203C, strain TOR2, stronger effect = lower value",0.782
same,normalized growth,"S. cerevisiae deletion strains, locus YLR113W, strain HOG1, stronger effect = lower value",0.653 (active)
same,normalized growth,"S. cerevisiae deletion strains, locus YLR133W, strain CKI1, stronger effect = lower value",0.837
same,normalized growth,"S. cerevisiae deletion strains, locus YLR403W, strain SFP1, stronger effect = lower value",0.706
same,normalized growth,"S. cerevisiae deletion strains, locus YML070W, strain DAK1, stronger effect = lower value",0.788
same,normalized growth,"S. cerevisiae deletion strains, locus YMR001C, strain CDC5, stronger effect = lower value",0.91
same,normalized growth,"S. cerevisiae deletion strains, locus YMR205C, strain PFK2 (second series), stronger effect = lower value",0.771
same,normalized growth,"S. cerevisiae deletion strains, locus YMR277W, strain FCP1, stronger effect = lower value",0.865 (active)
same,normalized growth,"S. cerevisiae deletion strains, locus YNL006W, strain LST8, stronger effect = lower value",0.925
same,normalized growth,"S. cerevisiae deletion strains, locus YNL020C, strain ARK1, stronger effect = lower value",0.842
same,normalized growth,"S. cerevisiae deletion strains, locus YNL161W, strain CBK1, stronger effect = lower value",0.909
same,normalized growth,"S. cerevisiae deletion strains, locus YNL183C, strain NPR1, stronger effect = lower value",0.672
same,normalized growth,"S. cerevisiae deletion strains, locus YNL207W, strain RIO2, stronger effect = lower value",0.905
same,normalized growth,"S. cerevisiae deletion strains, locus YNL222W, strain SSU72, stronger effect = lower value",0.897
same,normalized growth,"S. cerevisiae deletion strains, locus YNL307C, strain MCK1 (second series), stronger effect = lower value",0.773
same,normalized growth,"S. cerevisiae deletion strains, locus YOL078W, strain AVO1, stronger effect = lower value",0.866 (active)
same,normalized growth,"S. cerevisiae deletion strains, locus YOL136C, strain PFK27, stronger effect = lower value",0.814
same,normalized growth,"S. cerevisiae deletion strains, locus YOR061W, strain CKA2, stronger effect = lower value",0.89
same,normalized growth,"S. cerevisiae deletion strains, locus YOR119C, strain RIO1, stronger effect = lower value",0.719
same,normalized growth,"S. cerevisiae deletion strains, locus YOR231W, strain MKK1, stronger effect = lower value",0.691
same,normalized growth,"S. cerevisiae deletion strains, locus YOR329C, strain SCD5, stronger effect = lower value",0.92
same,normalized growth,"S. cerevisiae deletion strains, locus YPL031C, strain PHO85, stronger effect = lower value",0.649 (active)
same,normalized growth,"S. cerevisiae deletion strains, locus YPL153C, strain RAD53, stronger effect = lower value",0.688
same,normalized growth,"S. cerevisiae deletion strains, locus YPL204W, strain HRR25, stronger effect = lower value",0.618 (active)
same,normalized growth,"S. cerevisiae deletion strains, locus YPL209C, strain IPL1, stronger effect = lower value",0.913
same,normalized growth,"S. cerevisiae deletion strains, locus YPL256C, strain CLN2, stronger effect = lower value",0.697 (active)
same,normalized growth,"S. cerevisiae deletion strains, locus YPR025C, strain CCL1, stronger effect = lower value",0.914
same,normalized growth,"S. cerevisiae deletion strains, locus YPR106W, strain ISR1, stronger effect = lower value",0.924
same,normalized growth,"S. cerevisiae deletion strains, locus YPR111W, strain DBF20, stronger effect = lower value",0.902
same,normalized growth,"S. cerevisiae deletion strains, strain NNK1, stronger effect = lower value",0.911
same,normalized growth,"S. cerevisiae deletion strains, strain TSCII, stronger effect = lower value",0.873 (active)
OC(c1ccccc1)(c1ccccc1)c1ccncc1,normalized growth,"S. cerevisiae deletion strains, locus YAL013W, strain DEP1, stronger effect = lower value",1.05
same,normalized growth,"S. cerevisiae deletion strains, locus YBR229C, strain ROT2, stronger effect = lower value",1
same,normalized growth,[1],1
same,normalized growth,"S. cerevisiae deletion strains, locus YDR150W, strain NUM1, stronger effect = lower value",1.01
same,normalized growth,"S. cerevisiae deletion strains, locus YEL061C, strain CIN8, stronger effect = lower value",0.991
same,normalized growth,"S. cerevisiae deletion strains, locus YGR078C, strain PAC10, stronger effect = lower value",1.02
same,normalized growth,"S. cerevisiae deletion strains, locus YGR229C, strain SMI1, stronger effect = lower value",0.997
same,normalized growth,[2],1.03
same,normalized growth,"S. cerevisiae deletion strains, locus YHR087W, strain rtc3, stronger effect = lower value",1.02
same,normalized growth,"S. cerevisiae deletion strains, locus YJR043C, strain POL32, stronger effect = lower value",1.01
same,normalized growth,"S. cerevisiae deletion strains, locus YJR075W, strain HOC1, stronger effect = lower value",0.984
same,normalized growth,"S. cerevisiae deletion strains, locus YKL190W, strain CNB1, stronger effect = lower value",0.996
same,normalized growth,"S. cerevisiae deletion strains, locus YLR039C, strain RIC1, stronger effect = lower value",1.03
same,normalized growth,"S. cerevisiae deletion strains, locus YLR058C, strain SHM2 (second series), stronger effect = lower value",0.996
same,normalized growth,"S. cerevisiae deletion strains, locus YLR085C, strain ARP6, stronger effect = lower value",1.19
same,normalized growth,"S. cerevisiae deletion strains, locus YLR262C, strain YPT6, stronger effect = lower value",0.997
same,normalized growth,"S. cerevisiae deletion strains, locus YML094W, strain GIM5, stronger effect = lower value",1.04
same,normalized growth,"S. cerevisiae deletion strains, locus YMR219W, strain ESC1, stronger effect = lower value",0.999
same,normalized growth,"S. cerevisiae deletion strains, locus YMR263W, strain SAP30, stronger effect = lower value",1.03
same,normalized growth,"S. cerevisiae deletion strains, locus YNL128W, strain TEP1, stronger effect = lower value",0.999
same,normalized growth,"S. cerevisiae deletion strains, locus YNL153C, strain GIM3, stronger effect = lower value",1.02
same,normalized growth,"S. cerevisiae deletion strains, locus YNL298W, strain CLA4 (second series), stronger effect = lower value",1.01
same,normalized growth,"S. cerevisiae deletion strains, locus YNL322C, strain KRE1, stronger effect = lower value",1
same,normalized growth,"S. cerevisiae deletion strains, locus YNR030W, strain Alg12, stronger effect = lower value",1.03
same,normalized growth,"S. cerevisiae deletion strains, locus YPL055C, strain LGE1, stronger effect = lower value",1.09
same,normalized growth,"S. cerevisiae deletion strains, locus YPL241C, strain CIN2, stronger effect = lower value",1.1
same,normalized growth,"S. cerevisiae deletion strains, locus YPR135W, strain CTF4, stronger effect = lower value",1.14
same,normalized growth,"S. cerevisiae strains, strain wild type, stronger effect = lower value",1.01
